In ChEMBL document CHEMBL3988442, “University of Dundee, Small-Polar-MMV Screening Library” (2021) one finds Percent Effect data, which are given here for eleven compounds.

Holding throughout (set-up): scale not given: direction of the effect not stated beside the values
Experiment [1] has as its target Protein translocase subunit SecA (Escherichia coli (strain K12)) (UniProt P10408). Put plainly: Assay to Identify E. coli SecA ATPase Inhibitors. The settings on record: 30 µM. The experiment is classed as functional.
The target in experiment [2] is T1, Ubiquitin-activating enzyme e1, putative (Leishmania donovani (strain BPK282A1)) (UniProt E9BSI1).
T1 sequence (whole entry): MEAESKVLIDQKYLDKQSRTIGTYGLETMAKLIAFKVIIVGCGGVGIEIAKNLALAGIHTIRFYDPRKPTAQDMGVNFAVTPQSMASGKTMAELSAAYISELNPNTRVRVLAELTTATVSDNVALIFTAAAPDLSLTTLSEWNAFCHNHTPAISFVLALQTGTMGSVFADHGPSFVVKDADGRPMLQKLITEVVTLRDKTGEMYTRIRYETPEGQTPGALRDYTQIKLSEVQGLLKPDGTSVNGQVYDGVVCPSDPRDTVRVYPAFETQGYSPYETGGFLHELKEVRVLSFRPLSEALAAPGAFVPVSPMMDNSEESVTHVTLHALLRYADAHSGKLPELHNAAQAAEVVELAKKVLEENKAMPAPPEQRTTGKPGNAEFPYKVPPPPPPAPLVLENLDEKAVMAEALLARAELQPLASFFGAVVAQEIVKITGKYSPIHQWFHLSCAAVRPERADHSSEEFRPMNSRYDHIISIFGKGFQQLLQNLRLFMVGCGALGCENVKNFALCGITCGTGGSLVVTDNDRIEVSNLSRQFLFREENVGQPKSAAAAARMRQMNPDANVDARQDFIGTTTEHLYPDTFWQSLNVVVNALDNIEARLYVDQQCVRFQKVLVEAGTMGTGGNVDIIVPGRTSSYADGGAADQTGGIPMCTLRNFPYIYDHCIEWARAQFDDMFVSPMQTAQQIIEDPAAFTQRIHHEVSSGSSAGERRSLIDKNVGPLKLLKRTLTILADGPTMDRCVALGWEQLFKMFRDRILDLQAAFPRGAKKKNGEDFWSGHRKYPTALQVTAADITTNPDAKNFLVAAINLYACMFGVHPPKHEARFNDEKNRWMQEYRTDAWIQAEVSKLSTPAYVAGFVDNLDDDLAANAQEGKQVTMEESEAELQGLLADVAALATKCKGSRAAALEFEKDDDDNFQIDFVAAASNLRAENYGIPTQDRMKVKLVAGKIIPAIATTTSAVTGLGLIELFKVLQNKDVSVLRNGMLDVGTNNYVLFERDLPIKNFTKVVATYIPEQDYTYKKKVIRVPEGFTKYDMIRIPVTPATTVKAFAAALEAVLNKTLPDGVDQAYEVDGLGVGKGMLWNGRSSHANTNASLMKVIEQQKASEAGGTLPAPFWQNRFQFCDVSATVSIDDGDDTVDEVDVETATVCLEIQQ
Put plainly: Leishmania donovani Ubiquitin Activating Enzyme (LdE1). The experiment is classed as functional. Particulars: 30 µM.

Experiment [3] addresses AMP-activated protein kinase, AMPK (Homo sapiens) (UniProt P54646+O43741+P54619+Q9UGJ0+Q9Y478+Q13131+Q9UGI9). In words: AMP-dependent Kinase enzyme assay. An in vitro enzyme assay that detects ADP turnover that is directly proportional to AMPK activity. This uses naive AMPK that is activated during the assay with MK-8722. The format is functional. The settings on record: 30 µM.

Experiment [4] addresses Sialic acid-binding Ig-like lectin 9 (Homo sapiens) (UniProt Q9Y336). Put plainly: Hs-Siglec9 ALPHAscreen SOP 20170721. The settings on record: 10 µM. For orientation: Bead proximity is the source of the signal in Alpha formats.
Experiment [5] concerns Trypanosoma cruzi. Put plainly: Trypanosoma cruzi phosphomannomutase and mannose-1-phosphate guanylyltransferase assay. The format is functional. Particulars: 10 µM.
In experiment [6] the target is T2, Arginase-2, mitochondrial (Homo sapiens) (UniProt P78540).
T2 sequence (whole entry): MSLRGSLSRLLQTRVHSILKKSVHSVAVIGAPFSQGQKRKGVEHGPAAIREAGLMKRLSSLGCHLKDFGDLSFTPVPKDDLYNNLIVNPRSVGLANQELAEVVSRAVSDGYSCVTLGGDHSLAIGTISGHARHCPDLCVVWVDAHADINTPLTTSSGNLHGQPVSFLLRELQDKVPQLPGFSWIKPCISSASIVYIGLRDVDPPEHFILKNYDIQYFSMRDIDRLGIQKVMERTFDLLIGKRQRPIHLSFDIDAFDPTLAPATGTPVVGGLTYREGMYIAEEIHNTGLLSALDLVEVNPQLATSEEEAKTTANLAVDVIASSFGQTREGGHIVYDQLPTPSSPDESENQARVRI
In words: in vitro enzyme assay to detect the production of urea directly proportional to the activity of Arginase II. Also: in the data most compounds retested in dose-response had high values. The format is functional. Particulars: 33.3 µM.

The target in experiment [7] is T3, Proteasome subunit beta (Trypanosoma cruzi) (UniProt O96673).
T3 sequence (whole entry): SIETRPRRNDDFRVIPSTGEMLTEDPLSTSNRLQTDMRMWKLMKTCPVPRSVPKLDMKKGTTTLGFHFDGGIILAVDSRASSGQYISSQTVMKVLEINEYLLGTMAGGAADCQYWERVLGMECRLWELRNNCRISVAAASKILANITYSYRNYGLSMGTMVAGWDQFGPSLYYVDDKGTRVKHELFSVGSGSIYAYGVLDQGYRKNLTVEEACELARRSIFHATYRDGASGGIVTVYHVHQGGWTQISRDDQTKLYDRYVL
In words: Trypanosoma cruzi proteasome chymotrypsin-like activity (TcProtChymo) assay. Also: in the data most compounds retested in dose-response had high values. Particulars: 9.37 µM. The format is functional.

The species named for experiment [8] is Homo sapiens. Put plainly: To identify inhibition of the IFN signalling (Jak-Stat) pathway via expression of an eGFP reporter gene under the control of an IFN-stimulated response element (ISRE) containing MxA promoter. The experiment is classed as functional. Particulars: 30 µM. Background: In a reporter assay the amount or activity of a reporter protein is the signal.

The target in experiment [9] is T4, Tyrosyl-tRNA synthetase, putative (Trypanosoma cruzi (strain CL Brener)) (UniProt Q4DSP6).
T4 sequence (whole entry): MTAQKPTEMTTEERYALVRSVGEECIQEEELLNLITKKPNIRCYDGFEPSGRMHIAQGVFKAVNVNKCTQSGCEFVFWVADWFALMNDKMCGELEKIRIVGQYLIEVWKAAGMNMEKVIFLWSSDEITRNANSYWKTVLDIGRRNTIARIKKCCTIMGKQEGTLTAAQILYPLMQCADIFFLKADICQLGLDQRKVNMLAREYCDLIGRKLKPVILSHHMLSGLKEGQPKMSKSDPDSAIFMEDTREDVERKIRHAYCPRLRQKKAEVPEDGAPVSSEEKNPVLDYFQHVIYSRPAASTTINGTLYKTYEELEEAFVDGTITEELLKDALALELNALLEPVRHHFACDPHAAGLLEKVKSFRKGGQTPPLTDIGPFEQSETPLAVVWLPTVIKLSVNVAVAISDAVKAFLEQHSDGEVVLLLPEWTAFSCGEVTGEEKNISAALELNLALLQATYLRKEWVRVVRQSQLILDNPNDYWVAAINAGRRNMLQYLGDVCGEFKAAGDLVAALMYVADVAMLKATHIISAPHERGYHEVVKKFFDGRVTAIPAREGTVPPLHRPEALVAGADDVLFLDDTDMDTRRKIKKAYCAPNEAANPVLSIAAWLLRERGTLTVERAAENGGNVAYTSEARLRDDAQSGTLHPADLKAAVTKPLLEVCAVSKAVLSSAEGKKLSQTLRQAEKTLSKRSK
In words: Trypanosoma cruzi tyrosyl tRNA synthetase (TcYRS) _High Tyrosine SOP. Also: in the data most compounds retested in dose-response had high values. The settings on record: 30 µM. The format is functional.

The target of experiment [10] is T4, Tyrosyl-tRNA synthetase, putative (Trypanosoma cruzi (strain CL Brener)). Put plainly: Trypanosoma cruzi tyrosyl tRNA synthetase (TcYRS) SOP. The settings on record: 30 µM. The format is functional.
The target of experiment [11] is Chromo domain-containing protein 1 (Saccharomyces cerevisiae (strain ATCC 204508 / S288c) (Baker's yeast)) (UniProt P32657). Put plainly: ScCHD-1 Enzyme Inhibition Assay. Also: in the data most compounds retested in dose-response had high values. The settings on record: 30 µM. The format is functional.

For some of these results: Entries with a potency or affinity are not part of this list.

Chromo domain-containing protein 1 (Saccharomyces cerevisiae (strain ATCC 204508 / S288c) (Baker's yeast)), sequence (P32657 whole entry, the tested form may be a part): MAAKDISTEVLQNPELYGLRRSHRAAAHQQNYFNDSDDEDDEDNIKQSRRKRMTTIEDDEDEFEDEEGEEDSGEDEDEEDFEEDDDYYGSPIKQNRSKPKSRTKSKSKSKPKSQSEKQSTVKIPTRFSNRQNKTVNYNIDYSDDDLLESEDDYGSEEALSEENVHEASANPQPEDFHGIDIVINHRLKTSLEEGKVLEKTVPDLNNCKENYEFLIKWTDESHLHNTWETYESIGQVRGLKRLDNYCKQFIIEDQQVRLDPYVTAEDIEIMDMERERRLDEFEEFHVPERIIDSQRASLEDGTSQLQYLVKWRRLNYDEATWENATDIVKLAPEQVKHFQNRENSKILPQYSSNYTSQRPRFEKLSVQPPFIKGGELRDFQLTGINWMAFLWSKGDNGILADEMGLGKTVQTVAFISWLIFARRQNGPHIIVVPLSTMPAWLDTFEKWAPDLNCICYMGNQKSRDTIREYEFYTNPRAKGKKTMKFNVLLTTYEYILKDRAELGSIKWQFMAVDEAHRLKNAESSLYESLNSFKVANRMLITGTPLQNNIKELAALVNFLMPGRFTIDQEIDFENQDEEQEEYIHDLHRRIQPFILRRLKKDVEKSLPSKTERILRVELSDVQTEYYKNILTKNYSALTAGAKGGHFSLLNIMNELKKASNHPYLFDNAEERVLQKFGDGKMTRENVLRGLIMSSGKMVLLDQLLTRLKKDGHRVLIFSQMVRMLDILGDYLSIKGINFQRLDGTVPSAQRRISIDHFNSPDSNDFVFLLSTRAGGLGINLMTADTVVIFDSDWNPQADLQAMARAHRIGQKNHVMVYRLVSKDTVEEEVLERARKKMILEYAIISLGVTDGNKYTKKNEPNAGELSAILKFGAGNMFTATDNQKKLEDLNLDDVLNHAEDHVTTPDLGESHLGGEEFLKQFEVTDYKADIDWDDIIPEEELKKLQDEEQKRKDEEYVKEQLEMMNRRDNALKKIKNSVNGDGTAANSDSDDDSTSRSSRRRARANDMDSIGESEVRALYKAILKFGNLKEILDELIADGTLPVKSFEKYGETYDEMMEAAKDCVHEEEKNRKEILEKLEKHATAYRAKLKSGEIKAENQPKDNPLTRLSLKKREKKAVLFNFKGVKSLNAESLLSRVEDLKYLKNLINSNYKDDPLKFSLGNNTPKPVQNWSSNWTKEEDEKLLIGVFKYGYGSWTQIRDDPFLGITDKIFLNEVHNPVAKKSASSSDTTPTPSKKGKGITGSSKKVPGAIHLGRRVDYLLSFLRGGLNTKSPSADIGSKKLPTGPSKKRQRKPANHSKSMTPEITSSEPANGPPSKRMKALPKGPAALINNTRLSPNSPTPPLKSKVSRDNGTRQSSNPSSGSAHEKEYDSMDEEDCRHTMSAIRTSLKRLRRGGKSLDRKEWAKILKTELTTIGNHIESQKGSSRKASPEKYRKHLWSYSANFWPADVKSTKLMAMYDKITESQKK
Protein translocase subunit SecA (Escherichia coli (strain K12)), sequence (P10408 whole entry): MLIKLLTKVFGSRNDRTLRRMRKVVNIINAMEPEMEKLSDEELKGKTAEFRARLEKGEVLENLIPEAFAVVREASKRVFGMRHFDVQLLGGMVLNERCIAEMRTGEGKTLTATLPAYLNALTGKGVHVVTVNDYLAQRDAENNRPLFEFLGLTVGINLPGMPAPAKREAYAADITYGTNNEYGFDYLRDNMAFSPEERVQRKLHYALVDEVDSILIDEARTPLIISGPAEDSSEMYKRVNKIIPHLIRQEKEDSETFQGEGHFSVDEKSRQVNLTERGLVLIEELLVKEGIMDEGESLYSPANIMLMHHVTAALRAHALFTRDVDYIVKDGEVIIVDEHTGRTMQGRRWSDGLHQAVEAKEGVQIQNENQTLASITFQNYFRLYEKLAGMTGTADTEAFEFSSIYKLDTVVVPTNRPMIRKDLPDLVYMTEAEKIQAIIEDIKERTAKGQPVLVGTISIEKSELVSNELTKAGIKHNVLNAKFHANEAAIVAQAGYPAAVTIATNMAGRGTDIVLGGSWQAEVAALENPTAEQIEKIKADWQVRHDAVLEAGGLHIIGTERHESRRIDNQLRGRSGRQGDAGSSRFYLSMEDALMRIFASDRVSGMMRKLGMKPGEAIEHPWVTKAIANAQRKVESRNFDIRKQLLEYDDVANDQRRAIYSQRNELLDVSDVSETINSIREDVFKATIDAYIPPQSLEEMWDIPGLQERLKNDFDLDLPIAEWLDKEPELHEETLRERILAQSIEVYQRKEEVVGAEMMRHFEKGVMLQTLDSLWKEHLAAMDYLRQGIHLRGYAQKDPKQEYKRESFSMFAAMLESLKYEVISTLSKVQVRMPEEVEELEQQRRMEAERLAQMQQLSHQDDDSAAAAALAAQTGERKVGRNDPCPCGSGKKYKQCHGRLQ
Sialic acid-binding Ig-like lectin 9 (Homo sapiens), sequence (Q9Y336 whole entry): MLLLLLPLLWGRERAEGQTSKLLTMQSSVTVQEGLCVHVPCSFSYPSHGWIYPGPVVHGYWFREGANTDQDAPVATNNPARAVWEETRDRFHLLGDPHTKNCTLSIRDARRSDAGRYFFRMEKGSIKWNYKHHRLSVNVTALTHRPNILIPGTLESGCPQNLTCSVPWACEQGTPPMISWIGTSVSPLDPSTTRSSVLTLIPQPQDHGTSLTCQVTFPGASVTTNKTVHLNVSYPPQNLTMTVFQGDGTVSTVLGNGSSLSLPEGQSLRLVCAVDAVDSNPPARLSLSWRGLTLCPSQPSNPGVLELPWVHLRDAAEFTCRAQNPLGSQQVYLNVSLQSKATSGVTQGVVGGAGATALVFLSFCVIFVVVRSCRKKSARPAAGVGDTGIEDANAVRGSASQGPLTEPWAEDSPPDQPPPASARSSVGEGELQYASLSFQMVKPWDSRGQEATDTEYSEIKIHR

On to `Cc1nc(C)n(C2CCCN(C(=O)COCc3ccccc3)C2)n1` (stereo unspecified), for which the Percent Effect was -0.388% in experiment [1]; 0% in experiment [2]; 25.2% in experiment [3]; 9.37% in experiment [4]; 2.25% in experiment [5]; 1.78% in [6]. In addition, the Percent Effect in experiment [7] is -4.22%; in experiment [8], 4.38%; in [9] it was 3.88%; in experiment [10], 12.2%; in experiment [11], -7.13%.
For `CCOc1cccc(CNc2ccccc2C(=O)OC)c1O`, the Percent Effect in [1] is 2.18%; in experiment [2] it was 6.67%; in [3] it was -9.62%; in experiment [4], -4.44%; in experiment [5], -4.32%; in [6], -10.7%. Further, the Percent Effect in [7] is 19%; in [8], 21.5%; in experiment [9], 3.17%; in experiment [10], 7.69%; in experiment [11], -13.3%.
On to `CCc1nc(C2CCCN(C(=O)c3cccc4c3ccn4C)C2)no1` (stereo unspecified), for which the Percent Effect is -2.43% in experiment [1]; -5.41% in experiment [2]; 1.08% in experiment [3]; 3.25% in experiment [4]; 5.29% in experiment [5]; -6.47% in [6]. Also, the Percent Effect in experiment [7] was 5.92%; in [8] it was 17.1%; in experiment [9], 3.96%; in experiment [10] it was 3.66%; in experiment [11], -0.759%.
Turning to `CCc1ccc(CN2C[C@@H]3OCCN(c4ccnc(N(C)C)n4)[C@@H]3C2)o1`, the Percent Effect is -1.43% in experiment [1]; 5.48% in experiment [2]; -0.72% in experiment [3]; 13.7% in [4]; 1.98% in experiment [5]; -13.6% in [6]. For the same compound, the Percent Effect in [7] was 7.28%; in experiment [8], 82.1%; in experiment [9], 5.21%; in [10], -3.7%; in [11], -4.54%.
In the case of `Cc1nn(C)c(C)c1C1COCCN1c1ncnc2sccc12` (stereo unspecified), the Percent Effect in experiment [1] was -2.31%; in experiment [2], -2.67%; in experiment [3] it was -0.892%; in experiment [4], -4.05%; in experiment [5], -0.487%; in experiment [6], -2.08%. Moreover, the Percent Effect in [7] is 10.1%; in [8], 31.3%; in [9] it was 1.64%; in [10] it was 3.7%; in experiment [11], -1.49%.
On to `CN(C)C(=O)CN1CCCC2(CCN(c3ccsc3)C2=O)C1` (stereo unspecified), for which the Percent Effect in experiment [1] is -1.45%; in experiment [2] it was 10.7%; in experiment [3], 2.54%; in experiment [4], -9.8%; in experiment [5], -5.71%; in experiment [6] it was 0.233%. Besides, the Percent Effect in experiment [7] was 7.84%; in experiment [8], 14.6%; in [9] it was -1.06%; in experiment [10], -32%; in experiment [11] it was -5.89%.
Turning to `Cc1cnn(CC2CCCCN2C(=O)Cc2csc(C)n2)c1` (stereo unspecified), the Percent Effect in experiment [1] is -3.54%; in [2] it was -3.8%; in [3] it was 5.27%; in experiment [4] it was 1.29%; in experiment [5], -5.64%; in [6], -0.645%. Also, the Percent Effect in experiment [7] was 6.17%; in experiment [8], 13.6%; in experiment [9], 2.08%; in experiment [10], -2.53%; in [11], -19.5%.
For the compound `Cc1cc(CNC(=O)C2CCCCN2C(=O)OC(C)(C)C)no1` (stereo unspecified), the Percent Effect in experiment [1] is -4.46%; in [2] it was 2.7%; in experiment [3], -5.58%; in experiment [4], 0.833%; in experiment [5] it was -2.83%; in experiment [6], 0.744%. Also, the Percent Effect was 1.29% in [7]; 4.89% in experiment [8]; 3.23% in [9]; 13.6% in [10]; -3.75% in experiment [11].
In the case of `Cc1cnn(CC2CCCCN2C(=O)c2ccc3[nH]nnc3c2)c1` (stereo unspecified), the Percent Effect in experiment [1] was -3.72%; in experiment [2], 13%; in experiment [3] it was 5.5%; in experiment [4] it was 1.47%; in [5] it was -2.25%; in [6], 2.32%. The Percent Effect in [7] was 14.3%; in [8], 22.2%; in experiment [9], 6.67%; in experiment [10] it was 9.41%; in [11] it was -11.2%.
For `Cc1csc(N2CCN(C(=O)CCC(=O)c3ccc(C)s3)CC2)n1`, the Percent Effect is -3.76% in [1]; 8.11% in experiment [2]; -7.25% in [3]; 1.58% in [4]; 1.79% in [5]; -12.4% in [6]. The Percent Effect turned out to be 13.5% in experiment [7]; 23% in experiment [8]; 7.39% in experiment [9]; 25.9% in experiment [10]; 17.6% in [11].
Consider `CCN(CC)Cc1cn2c(n1)CN(C(=O)c1cc(C)on1)CC2`, for which the Percent Effect in [1] is -2.81%; in experiment [2] it was 16.2%; in experiment [3], 5.86%; in experiment [4], -5.08%; in experiment [5] it was -4.01%; in experiment [6], 9.24%. The Percent Effect in [7] is 23.2%; in experiment [8], -1.45%; in [9], 2.16%; in [10] it was 10.3%; in [11] it was -0.746%.
